# The campaign covered roughly 5,500 compounds. About 2,000 (36%) were called active. Inconclusive results (about 18%) are left out. The list shows a part of the results. Unmarked numbers belong to inactive results. No stated cut-off is given here; in the data, active means normalized growth mostly below about 0.91 (no sharp cut-off); inconclusive means no clear call, values can overlap the other calls; inactive means mostly above about 0.92.
# Experiment: chemical genetic growth profiling, strain panel (AID 1159580);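 further: tested at 20 µM; growth read once vehicle control cultures reached saturation at 30 °C; 1 = growth at the plate median or of vehicle wells; lower values mean less growth of the strain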
# Conditions: growth OD
# [1] = S. cerevisiae deletion strains, locus YPL055C, strain LGE1, active compounds read low
# [2] = S. cerevisiae deletion strains, locus YDL101C, strain DUN1, active compounds read low
# [3] = S. cerevisiae deletion strains, locus YHR030C, strain SLT2, active compounds read low
smiles,measurement,setting,value
C=CC[C@H](N)C(=O)O,normalized growth,"S. cerevisiae deletion strains, locus YAL040C, strain CLN3, active compounds read low",0.997
same,normalized growth,"S. cerevisiae deletion strains, locus YCL061C, strain MRC1 (second series), active compounds read low",1.01
same,normalized growth,"S. cerevisiae deletion strains, locus YDR363W, strain ESC2, active compounds read low",0.962
same,normalized growth,"S. cerevisiae deletion strains, locus YER002W, strain NOP16, active compounds read low",1.01
same,normalized growth,"S. cerevisiae deletion strains, locus YNL175C, strain NOP13, active compounds read low",1.01
same,normalized growth,"S. cerevisiae deletion strains, locus YNL197C, strain WHI3, active compounds read low",0.976
same,normalized growth,"S. cerevisiae deletion strains, locus YNL224C, strain SQS1, active compounds read low",0.972
same,normalized growth,"S. cerevisiae deletion strains, locus YOR083W, strain WHI5 (second series), active compounds read low",0.974
same,normalized growth,[1],0.99
COc1cccc(C2SCc3cc(C)c(C)cc3CS2)c1O,normalized growth,"S. cerevisiae deletion strains, locus YBR229C, strain ROT2, active compounds read low",0.994
same,normalized growth,"S. cerevisiae deletion strains, locus YCL061C, strain MRC1, active compounds read low",0.998
same,normalized growth,[2],0.992
same,normalized growth,"S. cerevisiae deletion strains, locus YDL134C, strain PPH21, active compounds read low",1.02
same,normalized growth,"S. cerevisiae deletion strains, locus YDR150W, strain NUM1, active compounds read low",0.932
same,normalized growth,"S. cerevisiae deletion strains, locus YEL061C, strain CIN8, active compounds read low",1.03
same,normalized growth,"S. cerevisiae deletion strains, locus YGR078C, strain PAC10, active compounds read low",1.01
same,normalized growth,[3],1.01
same,normalized growth,"S. cerevisiae deletion strains, locus YHR087W, strain rtc3, active compounds read low",1.01
same,normalized growth,"S. cerevisiae deletion strains, locus YJR043C, strain POL32, active compounds read low",0.972
same,normalized growth,"S. cerevisiae deletion strains, locus YJR075W, strain HOC1, active compounds read low",0.985
same,normalized growth,"S. cerevisiae deletion strains, locus YKL190W, strain CNB1, active compounds read low",1.02
same,normalized growth,"S. cerevisiae deletion strains, locus YLR039C, strain RIC1, active compounds read low",1.07
same,normalized growth,"S. cerevisiae deletion strains, locus YLR058C, strain SHM2 (second series), active compounds read low",1.03
same,normalized growth,"S. cerevisiae deletion strains, locus YLR085C, strain ARP6, active compounds read low",1.04
same,normalized growth,"S. cerevisiae deletion strains, locus YLR262C, strain YPT6, active compounds read low",1.05
same,normalized growth,"S. cerevisiae deletion strains, locus YML094W, strain GIM5, active compounds read low",0.999
same,normalized growth,"S. cerevisiae deletion strains, locus YMR219W, strain ESC1, active compounds read low",1
same,normalized growth,"S. cerevisiae deletion strains, locus YMR263W, strain SAP30, active compounds read low",0.902
same,normalized growth,"S. cerevisiae deletion strains, locus YNL153C, strain GIM3, active compounds read low",0.988
same,normalized growth,"S. cerevisiae deletion strains, locus YNL298W, strain CLA4 (second series), active compounds read low",0.986
same,normalized growth,"S. cerevisiae deletion strains, locus YNL322C, strain KRE1, active compounds read low",1.01
same,normalized growth,"S. cerevisiae deletion strains, locus YNR030W, strain Alg12, active compounds read low",0.982
same,normalized growth,"S. cerevisiae deletion strains, locus YOL006C, strain TOP1, active compounds read low",1.12
same,normalized growth,[1],0.904
same,normalized growth,"S. cerevisiae deletion strains, locus YPL241C, strain CIN2, active compounds read low",0.957
same,normalized growth,"S. cerevisiae deletion strains, locus YPR135W, strain CTF4, active compounds read low",1.01
same,normalized growth,"S. cerevisiae strains, strain wild type, active compounds read low",1.01
CCOC(=O)c1ccc(N=Cc2cc(Cl)cc(Cl)c2O)cc1,normalized growth,"S. cerevisiae deletion strains, locus YAR019C, strain CDC15, active compounds read low",0.934
same,normalized growth,"S. cerevisiae deletion strains, locus YBL105C, strain PKC1, active compounds read low",0.949
same,normalized growth,"S. cerevisiae deletion strains, locus YBR135W, strain CKS1, active compounds read low",0.95
same,normalized growth,"S. cerevisiae deletion strains, locus YBR136W, strain MEC1, active compounds read low",0.954
same,normalized growth,"S. cerevisiae deletion strains, locus YBR160W, strain CDC28, active compounds read low",0.946
same,normalized growth,"S. cerevisiae deletion strains, locus YDL017W, strain CDC7, active compounds read low",0.94
same,normalized growth,"S. cerevisiae deletion strains, locus YDL028C, strain MPS1, active compounds read low",0.946
same,normalized growth,[2],0.946
same,normalized growth,"S. cerevisiae deletion strains, locus YDL108W, strain KIN28, active compounds read low",0.948
same,normalized growth,"S. cerevisiae deletion strains, locus YDL132W, strain cdc53, active compounds read low",0.975
same,normalized growth,"S. cerevisiae deletion strains, locus YDL214C, strain PRR2, active compounds read low",0.3 (active)
same,normalized growth,"S. cerevisiae deletion strains, locus YDR052C, strain DBF4, active compounds read low",0.95
same,normalized growth,"S. cerevisiae deletion strains, locus YDR226W, strain ADK1, active compounds read low",0.969
same,normalized growth,"S. cerevisiae deletion strains, locus YDR477W, strain SNF1, active compounds read low",0.289 (active)
same,normalized growth,"S. cerevisiae deletion strains, locus YER123W, strain YCK3, active compounds read low",0.157 (active)
same,normalized growth,"S. cerevisiae deletion strains, locus YER133W, strain GLC7, active compounds read low",0.344 (active)
same,normalized growth,"S. cerevisiae deletion strains, locus YFL009W, strain cdc4, active compounds read low",0.964
same,normalized growth,"S. cerevisiae deletion strains, locus YFL029C, strain CAK1, active compounds read low",0.923
same,normalized growth,"S. cerevisiae deletion strains, locus YFR003C, strain YPI1, active compounds read low",0.939
same,normalized growth,"S. cerevisiae deletion strains, locus YFR019W, strain FAB1, active compounds read low",0.153 (active)
same,normalized growth,"S. cerevisiae deletion strains, locus YFR028C, strain CDC14, active compounds read low",0.957
same,normalized growth,"S. cerevisiae deletion strains, locus YGR040W, strain KSS1, active compounds read low",0.349 (active)
same,normalized growth,"S. cerevisiae deletion strains, locus YGR052W, strain FMP48, active compounds read low",0.257 (active)
same,normalized growth,"S. cerevisiae deletion strains, locus YGR092W, strain DBF2, active compounds read low",0.135 (active)
same,normalized growth,[3],0.135 (active)
same,normalized growth,"S. cerevisiae deletion strains, locus YHR079C, strain IRE1, active compounds read low",0.131 (active)
same,normalized growth,"S. cerevisiae deletion strains, locus YHR082C, strain KSP1, active compounds read low",0.2 (active)
same,normalized growth,"S. cerevisiae deletion strains, locus YHR205W, strain SCH9, active compounds read low",0.221 (active)
same,normalized growth,"S. cerevisiae deletion strains, locus YIL147C, strain SLN1, active compounds read low",0.937
same,normalized growth,"S. cerevisiae deletion strains, locus YJL095W, strain BCK1, active compounds read low",0.136 (active)
same,normalized growth,"S. cerevisiae deletion strains, locus YJL128C, strain PBS2, active compounds read low",0.908
same,normalized growth,"S. cerevisiae deletion strains, locus YJL157C, strain FAR1, active compounds read low",0.181 (active)
same,normalized growth,"S. cerevisiae deletion strains, locus YJR016C, strain ILV3, active compounds read low",0.963
same,normalized growth,"S. cerevisiae deletion strains, locus YJR066W, strain TOR1 (second series), active compounds read low",0.289 (active)
same,normalized growth,"S. cerevisiae deletion strains, locus YJR066W, strain TOR1, active compounds read low",0.169 (active)
same,normalized growth,"S. cerevisiae deletion strains, locus YKL048C, strain ELM1, active compounds read low",0.405 (active)
same,normalized growth,"S. cerevisiae deletion strains, locus YKL067W, strain YNK1, active compounds read low",0.274 (active)
same,normalized growth,"S. cerevisiae deletion strains, locus YKL101W, strain HSL1, active compounds read low",0.323 (active)
same,normalized growth,"S. cerevisiae deletion strains, locus YKL193C, strain SDS22, active compounds read low",0.957
same,normalized growth,"S. cerevisiae deletion strains, locus YKL203C, strain TOR2, active compounds read low",0.296 (active)
same,normalized growth,"S. cerevisiae deletion strains, locus YLR113W, strain HOG1, active compounds read low",0.166 (active)
same,normalized growth,"S. cerevisiae deletion strains, locus YLR133W, strain CKI1, active compounds read low",0.208 (active)
same,normalized growth,"S. cerevisiae deletion strains, locus YLR403W, strain SFP1, active compounds read low",0.166 (active)
same,normalized growth,"S. cerevisiae deletion strains, locus YML070W, strain DAK1, active compounds read low",0.198 (active)
same,normalized growth,"S. cerevisiae deletion strains, locus YMR001C, strain CDC5, active compounds read low",0.943
same,normalized growth,"S. cerevisiae deletion strains, locus YMR205C, strain PFK2 (second series), active compounds read low",0.308 (active)
same,normalized growth,"S. cerevisiae deletion strains, locus YMR277W, strain FCP1, active compounds read low",0.96
same,normalized growth,"S. cerevisiae deletion strains, locus YNL006W, strain LST8, active compounds read low",0.952
same,normalized growth,"S. cerevisiae deletion strains, locus YNL020C, strain ARK1, active compounds read low",0.175 (active)
same,normalized growth,"S. cerevisiae deletion strains, locus YNL161W, strain CBK1, active compounds read low",0.965
same,normalized growth,"S. cerevisiae deletion strains, locus YNL183C, strain NPR1, active compounds read low",0.229 (active)
same,normalized growth,"S. cerevisiae deletion strains, locus YNL207W, strain RIO2, active compounds read low",0.951
same,normalized growth,"S. cerevisiae deletion strains, locus YNL222W, strain SSU72, active compounds read low",0.956
same,normalized growth,"S. cerevisiae deletion strains, locus YNL307C, strain MCK1 (second series), active compounds read low",0.175 (active)
same,normalized growth,"S. cerevisiae deletion strains, locus YOL078W, strain AVO1, active compounds read low",0.922
same,normalized growth,"S. cerevisiae deletion strains, locus YOL136C, strain PFK27, active compounds read low",0.153 (active)
same,normalized growth,"S. cerevisiae deletion strains, locus YOR061W, strain CKA2, active compounds read low",0.193 (active)
same,normalized growth,"S. cerevisiae deletion strains, locus YOR119C, strain RIO1, active compounds read low",0.368 (active)
same,normalized growth,"S. cerevisiae deletion strains, locus YOR231W, strain MKK1, active compounds read low",0.131 (active)
same,normalized growth,"S. cerevisiae deletion strains, locus YOR329C, strain SCD5, active compounds read low",0.942
same,normalized growth,"S. cerevisiae deletion strains, locus YPL031C, strain PHO85, active compounds read low",0.245 (active)
same,normalized growth,"S. cerevisiae deletion strains, locus YPL153C, strain RAD53, active compounds read low",0.213 (active)
same,normalized growth,"S. cerevisiae deletion strains, locus YPL204W, strain HRR25, active compounds read low",0.196 (active)
same,normalized growth,"S. cerevisiae deletion strains, locus YPL209C, strain IPL1, active compounds read low",0.952
same,normalized growth,"S. cerevisiae deletion strains, locus YPL256C, strain CLN2, active compounds read low",0.152 (active)
same,normalized growth,"S. cerevisiae deletion strains, locus YPR025C, strain CCL1, active compounds read low",0.948
same,normalized growth,"S. cerevisiae deletion strains, locus YPR106W, strain ISR1, active compounds read low",0.958
same,normalized growth,"S. cerevisiae deletion strains, locus YPR111W, strain DBF20, active compounds read low",0.955
same,normalized growth,"S. cerevisiae deletion strains, strain NNK1, active compounds read low",0.952
same,normalized growth,"S. cerevisiae deletion strains, strain TSCII, active compounds read low",0.913

# — PubChem BioAssay AID1159580 (chemical genetic matrix, 2015)
